Assay outcomes (PubChem)
An excerpt weighted towards active compounds, which were near 8.2% of everything screened.
ELG1 repair inh – blocks ELG1-dependent DNA repair in HEK293T cells; Potency, µM (top dose mostly 46.1 µM), inactives show top-dose activity change, negative = inhibition, hits mostly inhibitors; HEK293T ELG1-luciferase reporter, luminescence, 16 h; DNA damage induced by 5-fluorouridine; 330,000 compounds, 2.3% hits; note: % is set by controls: 0 for no effect and ±100 for the full control effect; nearly all actives have a fitted effect of over 55% in size
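5-Fluorouridine DNA damage + compound/DMSO, 2,000 cells/well, 16 h, 37 °C/5% CO2. ONE-Glo, 30 min RT, luminescence. Readout = decrease in reporter signal.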
MCF10A rerep – DNA re-replication induction in MCF 10a cells; MCF 10A DNA re-replication, Hoechst nuclear intensity, 48 h; Potency, µM (titrated, usually from 46.1 µM), without a hit: top-dose activity, positive = re-replication, hits mostly activators; 350,000 compounds, 2.9% hits; AID 624296; note: % of control where 0% means no effect; nearly all actives have a fitted effect of over 50% in size
KB-V1 cytotox – kills drug-selected multidrug resistant KB-V1 cells. KB-V1 MDR cells viability, CellTiter-Glo, 72 h. Potency, µM (series often up to 46.1 µM), actives largely listed as cytotoxic. 400,000 compounds, 3.4% hits. AID 1347076; note: % is set by controls: 0 for no effect and ±100 for the full control effect; nearly all actives have a fitted effect of over 60% in size
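KB-V1, DMEM (no phenol red) + 10% FBS; cpd pin-transferred, titration series; 72 h, 37 degrees C; CellTiter-Glo, luminescence. Data normalized, curve-fit.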
SW480 rerep – DNA re-replication induction in SW480 cells | SW480 DNA re-replication, Hoechst DNA content imaging, 48 h | 340,000 compounds, 1.8% hits | Potency, µM (top dose mostly 46.1 µM), for inactives: at the highest dose re-replication activation, actives largely listed as activators; note: % of control where 0% means no effect; nearly all actives have a fitted effect of over 55% in size
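SW480 cells exposed to compounds for 48 hr at 37 C, 5% CO2, then Hoechst-stained 40 min. Nuclear DNA content imaged by fluorescence scanning (405 nm excitation, 500-530 nm emission); re-replication scored as increased high-intensity nuclei.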
KB-3-1 tox – kills parental KB-3-1 adenocarcinoma cells; AID 1347075; Potency, µM (top dose mostly 46.1 µM), most hits filed as cytotoxic; 400,000 compounds, 1.4% hits; KB-3-1 viability, CellTiter-Glo ATP luminescence, 72 h; note: % is set by controls: 0 for no effect and ±100 for the full control effect; nearly all actives have a fitted effect of over 60% in size
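Parental KB-3-1 adenocarcinoma cells in phenol-red-free DMEM with 10% FBS were pin-treated with compounds at several concentrations, incubated 72 h at 37 °C, and viability read by CellTiter-Glo luminescence; concentration-effect curves were fitted after normalization.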
Starred values were filed as active, the others as inactive; i = inactive; ? = inconclusive; / = not tested or not shown; ! = a repeat was not active; [ ] = another dose, or the depositor's remark. Calls come from the whole dose curve; as a rule, active = well fitted curve in the direction sought with a large enough effect; inconclusive = small, poorly fitted or top-dose-only effect, or another doubt; inactive = no such curve, though single readings can be large; an effect the other way counts as inactive or inconclusive. Potency is the fitted concentration of half-maximal effect.

SMILES	ELG1 repair inh	MCF10A rerep	KB-V1 cytotox	SW480 rerep	KB-3-1 tox
CCSc1nnc(NC(=O)c2cccn(Cc3ccc(Cl)cc3)c2=O)s1	/	/	i	/	i
O=C1NC(=O)C(=Cc2cc(Cl)ccc2OCc2ccc(C(=O)O)cc2)C(=O)N1	14%	0.92µM*	i	?	i
CC1=CC(O)C(O)C2(C)C1CC1OC(=O)CC3C(C)C(O)C(=O)C2C13CO (centres undefined)	/	0%	i	?	18µM*
COc1ccc(CN2Cc3cnnn3-c3ccccc3C2C#N)cc1 (centres undefined)	/	3.3µM*	?	?	i
CCOc1ccccc1NC(=O)c1cccn(Cc2ccccc2C)c1=O	/	/	?	/	i
Cc1cc(=O)n(-c2ccccc2)n1C	?	?	i	13%	?
CNC(=O)c1cccn(Cc2cc(C(F)(F)F)cc(C(F)(F)F)c2)c1=O	6.5µM*	?	?	-3%	?
CCOC(=O)CCCc1cc[c]([Sb](=[O])([OH])[OH])cc1	/	/	i	/	i
CCC(=O)Nc1nc2ccccc2n1CCN(C)C	5%	?	i	-9%	i
Cc1ccccc1NC(=O)CCl	-26%	2%	i	14%	21µM*
CCC(C(N)=O)N1CCCC1=O (centres undefined)	/	-3%	/	-2%	/
COC(=O)C1=C(c2ccc(OCc3ccccc3)cc2)C[C@@H]2CC[C@H]1N2C(=O)NCc1ccc(OC)c(OC)c1	?	?	i	19%	?
COc1cc([C@@H]2c3cc4c(cc3[C@H](OC(C)=O)[C@H]3COC(=O)[C@@H]23)OCO4)cc(OC)c1OC	/	/	?	/	0.65µM*
COc1ccc(OC)c(CC(=O)O)c1	3%	-3%	i	-4%	i
COc1ccc(Oc2cc(NC(=O)c3nn(C)cc3[N+](=O)[O-])cc([N+](=O)[O-])c2)cc1	?	2.1µM*	?	?	21µM*
Cc1ccc(-n2c(/C=C/c3ccccc3)nc3ccccc3c2=O)cc1Cl	/	/	i	/	i
CN(C)C(=O)Oc1ccc(C(=O)c2ccccc2)cc1	?	-3%	i	0%	i
COC(=O)C1=C(c2ccc(-c3ccccc3)c(F)c2)C[C@@H]2CC[C@H]1N2C(=O)N1CCOCC1	-4%	3%	i	-5%	18µM*
C#C[C@]1(O)CCC2C3CCC4=C/C(=N/OCC(=O)NC(C)C(=O)NC(CCSC)C(=O)O)CC[C@]4(C)C3CC[C@@]21C (some centres undefined)	8.2µM*	1%	i	-6%	i
CC(C)CNC(=O)c1c(N)n(Cc2ccco2)c2nc3ccccc3nc12	26µM*	6.5µM*	16µM*	21µM*	?
O=C(COc1ccc2ccccc2c1)N1CCN(Cc2c[nH]c3ccccc23)CC1	-9%	?	?	?	?
CCCCCCn1c(=O)c(C(=O)Nc2ncccc2O)c(O)c2ccccc21	?	-7%	?	-3%	7.3µM*
c1ccc(C(c2ccccc2)N2CCN(c3ccc4ccccc4n3)CC2)cc1	-18%	?	i	-5%	i
Cc1cc(-c2ccccc2)cc(C)[n+]1Cc1ccccc1	-13%	-14%	i	-18%[9.22 µM]	5.8µM*
COc1ccc2c(c1)/C(=C/c1cnc[nH]1)C(=O)N2	?	?	10µM*	?	?
SMILES	ELG1 repair inh	MCF10A rerep	KB-V1 cytotox	SW480 rerep	KB-3-1 tox
CC1(C)C(C(=O)N2CCN(c3ccc(Cl)cc3)CC2)C1(C)C	?	15%	i	8%	i
C=CCNc1nnc(Sc2ncccc2[N+](=O)[O-])s1	?	?	i	?	i
CN1C[C@H](C(=O)N[C@]2(C)O[C@@]3(O)[C@@H]4CCCN4C(=O)[C@H](Cc4ccccc4)N3C2=O)CC2c3cccc4[nH]cc(c34)C[C@H]21 (some centres undefined)	-7%	?	i	0.35µM*!	i
Cc1cccc2sc(NC(=O)c3cccn(Cc4ccccc4)c3=O)nc12	/	/	i	/	i
CCCCn1c(O)c(C(CC)=NCc2ccc(F)cc2)c(=O)[nH]c1=O	?	15%	10µM*	-4%	?
Nc1c(C(=O)OCc2ccccc2)c2nc3ccccc3nc2n1Cc1cccs1	21µM*	6.5µM*	5.2µM*	15µM*	i
CC(=O)N1c2ccc(S(=O)(=O)N3CCCC(C(=O)Nc4cc(C)cc(C)c4)C3)cc2CC1C (centres undefined)	?	1%	i	3%	i
CC12CC[C@H]3[C@@H](CCC4(O)C[C@H](O)CCC34/C=N/NC(=O)Cc3ccccc3)C1(O)CCC2C1=CC(=O)OC1 (some centres undefined)	-6%	16%	i	-7%	i
C=CCn1c(O)c(C(CC)=Nc2cc(OC)ccc2OC)c(=O)[nH]c1=O	?	20%	?	-22%	i
Cc1ccc(S(=O)(=O)c2nc(-c3ccccc3Cl)oc2N(C)C2CCN(C)CC2)cc1	-7%	?	i	?	i
CC(C)(O)C(Cl)(Cl)Cl	/	0%	/	1%	/
CCOC(=O)[C@]12Cc3cc(Cl)ccc3[C@H]1N(Cc1ccccc1)C(=O)c1ccccc12	/	-49%	23µM*!	2%[9.22 µM]	?
COc1ccc(Cn2c(=O)oc3ccc(C)cc32)cc1OC	-27%	-182%[0.0737 µM]	?	?	i
CN[C@H]1C[C@H]2O[C@@](C)([C@H]1OC)n1c3ccccc3c3c4c(c5c6ccccc6n2c5c31)C(=O)NC4	0.52µM*	?	/	?	/
COC(=O)C1=C(c2cc3ccccc3s2)C[C@@H]2CC[C@H]1N2C(=O)NCC1CC1	/	28%	i	-2%	i
CCOC(=O)[C@]12Cc3cc(N(C)C)ccc3[C@H]1N(Cc1ccccc1)C(=O)c1ccccc12	/	15%	?	-1%	?
N[C@@H](Cc1cc(Br)c(O)c(Br)c1)C(=O)O	22%	18µM*	/	-13%	/
COc1cc(CN2CC3CC(C2)c2cccc(=O)n2C3)cc(OC)c1OC (centres undefined)	4%	26µM*	i	1%	i
CC(=O)O[C@@H]1/C=C/[C@](C)(O)C[C@@H](C)C/C=C/[C@H]2[C@@H]3O[C@]3(C)[C@@H](C)[C@H]3[C@H](Cc4ccccc4)NC(=O)[C@@]312	/	1.5µM*	i	2.6µM*	i
COc1ccc(C2SCC(=O)Nc3c2c(=O)[nH]n3C2CCCCCC2)cc1OC (centres undefined)	?	-2%	?	-5%	i
COC(=O)C1=C(c2ccccc2OCc2ccccc2)C[C@@H]2CC[C@H]1N2C(=O)NCCc1ccc(F)cc1	21µM*	11%	i	5.8µM*	?
